# Test results taken from PubChem BioAssay (NCI).
# This is part of a sample that, as a whole, favours compounds with a hit. Of some 83,000 tested, about 20% had one in any assay.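 The endpoint reported here, percent growth, reads 100 for growth as untreated, 0 for no net growth and -100 for all cells dead.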 A number with no mark means an inactive call. Calls of active or inactive are those of the source. The calls were made as follows: active = growth percent below 10; inactive = the rest.
# Columns and labels:
# Experiment in all cases: NCI-60 one-dose screen, 48 h (100 = growth as untreated, 0 = no growth, -100 = all killed)
# Conditions in all cases: 10 µM unless noted
# NCI-H23 lung = tested on: NCI-H23 lung
# NCI-H226 lung = tested on: NCI-H226 lung
# NCI-H322M lung = tested on: NCI-H322M lung
# HOP-62 NSCLC = tested on: HOP-62 NSCLC
# NCI-H460 lung = tested on: NCI-H460 lung
# HOP-92 NSCLC = tested on: HOP-92 NSCLC
# NCI-H522 lung = tested on: NCI-H522 lung
# A549/ATCC NSCLC = tested on: A549/ATCC NSCLC
# 786-0 renal = tested on: 786-0 renal
# COLO 205 colon = tested on: COLO 205 colon
# DU-145 prostate = tested on: DU-145 prostate
# K-562 leukemia = tested on: K-562 leukemia
# MALME-3M melanoma = tested on: MALME-3M melanoma
# MDA-MB-231 breast = tested on: MDA-MB-231 breast
# RXF 393 renal = tested on: RXF 393 renal
# SF-268 CNS = tested on: SF-268 CNS
# SF-295 CNS = tested on: SF-295 CNS
# SF-539 CNS = tested on: SF-539 CNS
# UACC-257 melanoma = tested on: UACC-257 melanoma
# M14 melanoma = tested on: M14 melanoma
SMILES,growth (NCI-H23 lung),growth (NCI-H226 lung),growth (NCI-H322M lung),growth (HOP-62 NSCLC),growth (NCI-H460 lung),growth (HOP-92 NSCLC),growth (NCI-H522 lung),growth (A549/ATCC NSCLC),growth (786-0 renal),growth (COLO 205 colon),growth (DU-145 prostate),growth (K-562 leukemia),growth (MALME-3M melanoma),growth (MDA-MB-231 breast),growth (RXF 393 renal),growth (SF-268 CNS),growth (SF-295 CNS),growth (SF-539 CNS),growth (UACC-257 melanoma),growth (M14 melanoma)
O=C(CC1(O)C(=O)N(Cc2ccccc2)c2ccc(Br)cc21)c1ccc(C(=O)NCC2CCC3(CC2)OOC2(CCCCC2)OO3)cc1 (stereo not given),-74.3% (active),-33% (active),73.9%,-55.6% (active),-41% (active),-74.1% (active),2.53% (active),-61.1% (active),-70.7% (active),-49.5% (active),-98.8% (active),-5.58% (active),-68.1% (active),-73.9% (active),-76.5% (active),-1.12% (active),29.3%,-85.1% (active),57%,41.9%
CC[C@H](NC(=O)[C@H]1CCCCN1C)C(=O)N(C)[C@H](C[C@@H](OC(C)=O)c1nc(C(=O)N[C@@H](Cc2ccccc2)C[C@H](C)C(=O)O)cs1)C(C)C,23%,65.7%,46.6%,25.4%,2.71% (active),46%,-19.9% (active),10.4%,10.8%,-54.5% (active),0.513% (active),6.94% (active),76%,9.34% (active),43.2%,30.2%,0.548% (active),-12.1% (active),52.9%,-10.4% (active)
CC(=O)c1ccc(C(=O)NCC2CCC3(CC2)OOC2(CCCCC2)OO3)cc1,22.8%,85.8%,89.8%,16.4%,88.1%,-31.4% (active),60.8%,23.5%,-70.5% (active),97.1%,32.8%,56.2%,74%,70.9%,84.7%,87.9%,94.9%,66.6%,84.7%,90.2%
COC(=O)N[C@H]1CCc2c(Br)c(OC)c(OC)c(OC)c2-c2ccc(SC)c(=O)cc21,31.3%,12.5%,28%,29.7%,-14.1% (active),-0.443% (active),8.44% (active),18.3%,10.9%,-52.5% (active),-1.4% (active),6.78% (active),28.6%,-12.3% (active),16.8%,17.7%,9.53% (active),-6.59% (active),67.4%,2.58% (active)
COC(=O)[C@@]1(C)CC[C@]2(C)CC[C@]3(C)C4=CC=C5C(=CC(=O)C(O)=C5C)[C@]4(C)CC[C@@]3(C)[C@@H]2C1,-72.6% (active),-59.1% (active),-95.3% (active),-90.6% (active),-83% (active),-86.7% (active),-78.3% (active),-92.9% (active),-90% (active),-77.2% (active),-96.7% (active),-54.4% (active),-87.3% (active),-93.4% (active),-84% (active),-83.2% (active),-91.8% (active),-99.6% (active),-88.3% (active),-94% (active)
CC(=O)O[C@H]1CC[C@H]2[C@@H]3CC=C4c5nc(-c6ccccc6)sc5CC[C@]4(C)[C@H]3CC[C@]12C,71.7%,95.5%,91.4%,72.1%,39.4%,102%,43.8%,57.9%,66.3%,7.45% (active),86.1%,8.09% (active),93.9%,64.2%,79.2%,78.9%,-0.49% (active),13.8%,64.6%,61.5%
CC(C)(C)C(=O)OCOP(=O)(OCOC(=O)C(C)(C)C)C1CCCN(O)C1=O (stereo not given),-13.4% (active),-1.39% (active),14.7%,18.2%,1.85% (active),7.23% (active),-7.58% (active),10.8%,12.4%,-16.8% (active),20%,8.42% (active),12.3%,5.67% (active),-9.35% (active),4.35% (active),54%,27.4%,18.9%,26.6%
